Here are results for 11 compounds from ChEMBL document CHEMBL3988442, “University of Dundee, Small-Polar-MMV Screening Library” (2021).

The target of test [1] is T1, Aspartate--tRNA(Asp/Asn) ligase (Mycobacterium tuberculosis (strain ATCC 25618 / H37Rv)) (UniProt P9WFW3). Note: in the data most compounds retested in dose-response had high values.
T1 sequence (whole entry): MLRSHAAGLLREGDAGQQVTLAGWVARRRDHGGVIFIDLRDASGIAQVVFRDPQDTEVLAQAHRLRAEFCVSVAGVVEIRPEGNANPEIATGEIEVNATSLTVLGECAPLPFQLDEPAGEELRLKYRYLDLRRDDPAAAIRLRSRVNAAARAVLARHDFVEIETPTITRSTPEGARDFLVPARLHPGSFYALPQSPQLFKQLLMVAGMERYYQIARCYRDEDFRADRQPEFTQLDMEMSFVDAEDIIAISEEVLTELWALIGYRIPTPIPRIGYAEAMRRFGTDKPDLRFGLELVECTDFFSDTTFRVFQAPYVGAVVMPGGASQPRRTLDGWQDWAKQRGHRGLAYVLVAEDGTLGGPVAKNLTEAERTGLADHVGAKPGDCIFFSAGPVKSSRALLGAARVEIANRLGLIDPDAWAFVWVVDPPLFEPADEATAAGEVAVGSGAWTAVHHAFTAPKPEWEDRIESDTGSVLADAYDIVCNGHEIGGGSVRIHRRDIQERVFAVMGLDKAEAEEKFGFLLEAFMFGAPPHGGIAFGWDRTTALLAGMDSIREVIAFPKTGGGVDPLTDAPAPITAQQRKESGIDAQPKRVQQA
The experiment in a line: Assay for Asp RNA synthetase-1 from Mycobacterium tuberculosis. Format: functional. Details: scale not given: direction of the effect not stated beside the values. Particulars: 30 µM.

Test [2] addresses Shiga toxin 2 (Escherichia coli O157:H7) (UniProt P09385+P09386). As to the kind of experiment: E. coli 0.157:H7 Shiga Toxin SOP - stx2 screening assay. The format is functional. Details: scale not given: direction of the effect not stated beside the values. Particulars: 30 µM.

Structures are written as SMILES.

With `CC(Cn1cccn1)NC(=O)NCCc1cnn(C)c1` (configuration not stated), the Percent Effect was -2.54% in test [1] and -3.5% in test [2].
For `Cc1cccc(COC[C@H]2CC[C@H]3[C@H](CCN3C(=O)CC3CC3)O2)n1`, the Percent Effect in test [1] was -1.43%; in test [2], 1.2%.
With `Cc1ccc(C(=O)N2CCC3(CC2)CC(N2CCOCC2)C3)cc1`, the Percent Effect in test [1] is -1.52%; in test [2], 3.95%.
Take `Cc1nn(C)c(C)c1CC(=O)N1CCC(Nc2cccnn2)CC1`: the Percent Effect in test [1] was -1.68%; in test [2], -23.4%.
In the same order, the values of `Cn1cnc2c1CCN(CCCc1ccccc1)C2` are 1.13% and 1.04%.
As for `O=C(c1ccncc1)N1CCC2(CC1)CC(Oc1cccnc1)CO2` (configuration not stated), the Percent Effect in test [1] is 4.1%; in test [2], 12.2%.
On to `c1cnnc(N2CCCC2CNc2ncnc3ccccc23)c1` (configuration not stated), for which the Percent Effect is 3.45% in test [1] and -33.7% in test [2].
In the case of `CCS(=O)(=O)N1C[C@H]2CCC[C@@]2(COc2ccccn2)C1`, the Percent Effect in test [1] came out at 3.6%; in test [2], 2.64%.
With `Cc1cc(NC(=O)CCN(CC2CCOC2)C2CC2)no1` (configuration not stated), the Percent Effect is -6.8% in test [1] and -16.3% in test [2].
For `Cc1cccc(C(=O)NCCCN2CCN(c3ccccc3)CC2)c1`, the Percent Effect was 0.86% in test [1] and -54% in test [2].
For the compound `Clc1ccccc1C1(c2ccnc(-c3ncccn3)n2)CCNCC1`, the Percent Effect is 8.32% in test [1] and -34.1% in test [2].
